Structures are written as SMILES. Records with an inconclusive call do not appear. Entries that show only a call come without a potency. Calls of active or inactive are those of the source. Calls follow the shape of the full dose curve; tested in HEK293 reporter line.
Potency is read from the fitted curve at half-maximal effect.

A short description of this assay: qHTS for Inhibitors of the Functional Ribonucleoprotein Complex (vRNP) of Lymphocytic Choriomeningitis Arenaviruses (LCMV): Viability assay - alamar blue signal for LCMV Primary Screen (AID 1347085). Also: nearly all actives have a fitted effect of over 80% in size. The conditions noted are these: alamar blue viability counter-screen, LCMV vRNP screen cells; series mostly up to 57.5 µM; activity change, negative = lower viability: at the top concentration.
`Cc1nccn1CC1CCc2c(c3ccccc3n2C)C1=O` (stereo not drawn): the Potency result was “inactive”.
As to `CNCCc1ccccn1`, the “activity change, negative = lower viability” value was 5.72% (inactive).
As to `CC/C=C(\C(=O)N[C@@H]1C(=O)N2C(C(=O)OCOC(=O)C(C)(C)C)=C(COC(N)=O)CS[C@H]12)c1csc(N)n1`, the Potency result is “inactive”.
On to `Cc1ccnc2c1NC(=O)c1cccnc1N2C1CC1`, for which the “activity change, negative = lower viability” value is -19.4% (inactive).
Take `NS(=O)(=O)c1cc2c(cc1C(F)(F)F)NCNS2(=O)=O`: the “activity change, negative = lower viability” value is 0.346% (inactive).
`C[C@@H](O)[C@H]1C(=O)N2C(C(=O)O)=C(S[C@@H]3CN[C@H](C(=O)N(C)C)C3)[C@H](C)[C@H]12`: the Potency entry is “inactive”.
In the case of `CCCCC1=NC2(CCCC2)C(=O)N1Cc1ccc(-c2ccccc2-c2nn[nH]n2)cc1`, the “activity change, negative = lower viability” value is -16.4% (inactive).
Consider `CO[C@@H](C(=O)N1Cc2[nH]nc(NC(=O)c3ccc(N4CCN(C)CC4)cc3)c2C1)c1ccccc1`, for which the Potency was 6.85 µM (active).
For the molecule `O=C(O)c1ccc(-n2nc(-c3ccccc3O)nc2-c2ccccc2O)cc1`, the Potency entry was “inactive”.
The same measure, in the same setting: with `CN(C)CCC=C1c2ccccc2C=Cc2ccccc21` the entry was “inactive”; with `O=C1CCC(N2C(=O)c3ccccc3C2=O)C(=O)N1` (stereo not drawn), “inactive”.
For `N=c1nc(N2CCCCC2)cc(N)n1O`, the Potency result is “inactive”.
On to `Cn1cnc2c(F)c(Nc3ccc(Br)cc3Cl)c(C(=O)NOCCO)cc21`, for which the “activity change, negative = lower viability” value is 13.7% (inactive).
Take `O=C1N=C(O)CN1/N=C/c1ccc(-c2ccc([N+](=O)[O-])cc2)o1`: the Potency result is “inactive”.
Regarding `COC(=O)[C@H]1[C@H]2C[C@@H]3c4[nH]c5cc(OC)ccc5c4CCN3C[C@H]2C[C@@H](OC(=O)c2cc(OC)c(OC)c(OC)c2)[C@@H]1OC`, the Potency result is “inactive”.
Take `CCCCNC(=O)NS(=O)(=O)c1ccc(C)cc1`: the Potency entry was “inactive”.
For `CC(C)C[C@H](NC(=O)[C@H](Cc1ccccc1)NC(=O)c1cnccn1)B(O)O`, the Potency was 0.685 µM (active).
As to `CC1(C)NC(=O)N(c2ccc([N+](=O)[O-])c(C(F)(F)F)c2)C1=O`, the Potency result was “inactive”.
Regarding `CC(C)(C#N)c1cc(Cn2cncn2)cc(C(C)(C)C#N)c1`, the Potency result was “inactive”.
For the molecule `Cc1ccsc1C(=CCCN1CCC[C@@H](C(=O)O)C1)c1sccc1C`, the “activity change, negative = lower viability” value is -11.9% (inactive).
Regarding `CCC(C)n1ncn(-c2ccc(N3CCN(c4ccc(OC[C@H]5CO[C@](Cn6cncn6)(c6ccc(Cl)cc6Cl)O5)cc4)CC3)cc2)c1=O` (stereo partly drawn), the Potency result was “inactive”.
For `C[C@@H](NCCCc1cccc(C(F)(F)F)c1)c1cccc2ccccc12`, the Potency result is “inactive”.
Take `CCC(=O)O[C@H]1[C@H](O[C@@H]2[C@@H](C)[C@H](O[C@H]3C[C@@](C)(OC)[C@@H](O)[C@H](C)O3)[C@@H](C)C(=O)O[C@H](CC)[C@@](C)(O)[C@H](O)[C@@H](C)C(=O)[C@H](C)C[C@@]2(C)O)O[C@H](C)C[C@@H]1N(C)C`: the “activity change, negative = lower viability” value was 3.81% (inactive).
As to `Nc1nc2c(ncn2COCCO)c(=O)[nH]1`, the Potency entry is “inactive”.
As for `C[C@@H]1C[C@H]2[C@@H]3CCC4=CC(=O)C=C[C@]4(C)[C@@]3(F)[C@@H](O)C[C@]2(C)[C@@]1(O)C(=O)CO`, the “activity change, negative = lower viability” value is -1.26% (inactive).
As to `CC(=O)OCC(CCn1cnc2cnc(N)nc21)COC(C)=O`, the Potency entry is “inactive”.
For `CCOc1ccc2ccccc2c1C(=O)N[C@@H]1C(=O)N2[C@@H]1SC(C)(C)[C@@H]2C(=O)O`, the “activity change, negative = lower viability” value was 1.79% (inactive).
Turning to `O=C(OC1C[C@H]2CC[C@@H](C1)[N+]21CCCC1)C(O)(c1ccccc1)c1ccccc1` (stereo partly drawn), the “activity change, negative = lower viability” value was 2.92% (inactive).
As for `CCCN[C@H]1CCc2nc(N)sc2C1`, the Potency entry is “inactive”.
As to `N[C@@H](Cc1cc(I)c(Oc2cc(I)c(O)c(I)c2)c(I)c1)C(=O)O`, the Potency result is “inactive”.
As for `COC(=O)[C@@H]1CC2=CC(=O)CC[C@]2(C)[C@@]23O[C@@H]2C[C@@]2(C)[C@@H](CC[C@@]24CCC(=O)O4)[C@H]13`, the “activity change, negative = lower viability” value is 4.87% (inactive).
Turning to `CC(C)(C(=O)O)c1ccc(C(O)CCCN2CCC(C(O)(c3ccccc3)c3ccccc3)CC2)cc1` (stereo not drawn), the Potency entry was “inactive”.
Regarding `COc1nc(N)nc2c1ncn2[C@@H]1O[C@H](CO)[C@@H](O)[C@@H]1O`, the Potency result is “inactive”.
For `CN(N=O)C(=O)N[C@@H]1[C@@H](O)[C@H](O)[C@@H](CO)O[C@@H]1O`, the “activity change, negative = lower viability” value is 7.64% (inactive).
With `O[C@@H]1CO[C@H]2[C@@H]1OC[C@@H]2O`, the “activity change, negative = lower viability” value is 1.73% (inactive).
Consider `O=C1CCc2cc(OCCCCc3nnnn3C3CCCCC3)ccc2N1`, for which the Potency result was “inactive”.
With `CN(C)C(=N)N=C(N)N`, the “activity change, negative = lower viability” value was 18.1% (inactive).
Turning to `Nc1nnc(-c2cccc(Cl)c2Cl)c(N)n1`, the Potency result is “inactive”.

The values are drawn from PubChem BioAssay (NCATS).
